PubChem BioAssay (Tox21)
Where “and” joins values, the source holds several entries; their conditions need not be identical. Equal entries are not always repeated. Results filed as inconclusive are left out. A call without a number means that no potency is given here. Unmarked numbers belong to inactive results. Calls of active or inactive are those of the source. Calls follow the shape of the dose curve; as a rule, active = well fitted inhibition curve with a large enough effect in the repeat runs; inconclusive = weak or mixed curves; inactive = flat fitted curve, though single readings scatter.

assay: qHTS assay to identify small molecule HDAC inhibitors (AID 1259364); settings: HCT-116 HDAC-Glo I/II luminescence, 2 h; series mostly up to 92.4 µM; activity change, negative = inhibition: at the top concentration; also: nearly all actives have a fitted effect of over 45% in size; as to activity change, negative = inhibition: top concentration of the series differs between compounds
Excerpt: U.S. Tox21 Program National Center for Advancing Translational Sciences [NCATS] NIH Chemical Genomics Center [NCGC] U.S. Environmental Protection Agency [EPA] National Institutes of Environmental Health Sciences [NIEHS] National Toxicology Program [NTP] U.S. Food and Drug Administration [FDA] Tox21 Assay Overview: Histone deacetylases (HDACs) are a group of epigenetic enzymes that regulate gene expression by histone deacetylation. HDACs are capable of introducing epigenetic modifications and such aberrations contribute to the onset and progression of several human diseases, thus making HDACs a popular therapeutic target. For identifying endogenous class I/II HDAC inhibitors a homogenous, luminogenic HDAC I/II cell based assay was used to measure the relative activity of class I and II HDACs from cells. Wild type HCT-116 cells were used to screen Tox21 libraries for identifying class I/II HDAC inhibitors.
Tox21 Assay Protocol Summary: HCT-116 cells were dispensed at 1,500 per well in 5uL of culture medium into white solid bottom 1536-well plates (Greiner Bio-One, Monroe, NC) using a Multidrop Combi (Thermo Scientific, Waltham, MA) dispenser. The assay plates were incubated at 37 C and 5% CO2 for an overnight, and then 23nL of compounds dissolved in DMSO and positive control were transferred using a Pintool station (Wako, San Diego, CA). The assay plates were incubated at 37C and 5% CO2 for 2hr. After compound treatment, 4uL of HDAC-Glo reagent (Promega Corporation, Madison, WI) was added to each well of the assay plates using Flying Reagent Dispenser (FRD, Aurora Discovery, San Diego, CA) and incubated the assay plates at room temperature for 30min. The luminescence signal was quantified using a ViewLux plate reader (Perkin Elmer, Shelton, CT).
Potency is read from the fitted curve at half-maximal effect.

| SMILES | Potency | activity change, negative = inhibition |
| --- | --- | --- |
| NC(=O)c1ccccc1O | inactive | – |
| Cc1ccc(S(=O)(=O)NC(=O)NN2CCCCCC2)cc1 | inactive | – |
| O=c1ccc2ccccc2o1 | inactive | – |
| CCOc1ccc(NC(=O)CC(C)O)cc1 (stereo not given) | inactive | – |
| NC(=O)c1cnccn1 | inactive | – |
| Cc1cn([C@H]2C[C@H](N=[N+]=[N-])[C@@H](CO)O2)c(=O)[nH]c1=O | inactive | – |
| CC(O)C(=O)O (stereo not given) | inactive | – |
| CCCNC(=O)NS(=O)(=O)c1ccc(Cl)cc1 | inactive | – |
| NS(=O)(=O)c1cc(C(=O)O)c(NCc2ccco2)cc1Cl | inactive | – |
| Cn1cc[nH]c1=S | inactive | – |
| O=C(O)c1cccnc1 | inactive | – |
| O=C(O)C(=O)O | inactive | – |
| CCCCCCCCCCCCCCCC(=O)O | inactive | – |
| CC(=O)OCC(COC(C)=O)OC(C)=O | inactive | – |
| O=C(c1ccccc1)c1ccccc1 | inactive | – |
| Oc1ccc(/C=C/c2cc(O)cc(O)c2)cc1 | 1.95 µM (active) and 1.22 µM (active) and 2.98 µM (active) | – |
| CC(O)CN(CCN(CC(C)O)CC(C)O)CC(C)O (stereo not given) | inactive | – |
| O=C1NC(=O)c2ccccc21 | inactive | – |
| CCCN(CCC)S(=O)(=O)c1ccc(C(=O)O)cc1 | inactive | – |
| c1ccc2[nH]ccc2c1 | inactive | – |

| SMILES | Potency | activity change, negative = inhibition |
| --- | --- | --- |
| NNC(=O)c1ccncc1 | inactive | – |
| O=C(O)CCC(=O)O | inactive | – |
| OC(Cn1cncn1)(Cn1cncn1)c1ccc(F)cc1F | inactive | – |
| NC(=O)NC1NC(=O)NC1=O (stereo not given) | inactive | – |
| CCCC(O)C(CC)CO (stereo not given) | inactive | – |
| CC(O)CO (stereo not given) | inactive | – |
| CC(=O)NS(=O)(=O)c1ccc(N)cc1 | inactive | – |
| COc1c2occc2cc2ccc(=O)oc12 | inactive | – |
| O=C(O)c1cc(N=Nc2ccc(S(=O)(=O)Nc3ccccn3)cc2)ccc1O | 27.3 µM (active) | – |
| Cc1ccccc1C(OCCN(C)C)c1ccccc1 (stereo not given) | inactive | – |
| NC(N)=NC(=O)c1nc(Cl)c(N)nc1N | – | -3.21% [at 42.5 µM] |
| Nc1ccc(S(=O)(=O)Nc2nccs2)cc1 | inactive | – |
| Cc1cc(=O)[nH]c(=S)[nH]1 | inactive | – |
| C[C@]12C=CC(=O)C=C1CC[C@@H]1[C@@H]2[C@@H](O)C[C@@]2(C)[C@H]1CC[C@]2(O)C(=O)CO | inactive | – |
| O=C(O)c1cccc([N+](=O)[O-])c1 | inactive | – |
| O=C(O)c1[nH]n(-c2ccc(S(=O)(=O)O)cc2)c(=O)c1N=Nc1ccc(S(=O)(=O)O)cc1 | inactive | – |
| CCCC(CCC)C(=O)O | inactive | – |
| O=C(O)/C=C\C(=O)O | inactive | – |
| O=S(=O)(O)NC1CCCCC1 | inactive | – |
| CC1(C)[C@@H]2CC[C@@]1(C)C(=O)C2 | inactive | – |
